According to PubChem BioAssay (NCATS):
Results filed as inconclusive are left out. Where a call stands in place of a potency, no number is given. Active and inactive are the calls of the source. Calls follow the shape of the dose curve; as a rule, active = well fitted inhibition curve with a large enough effect; inconclusive = small, poorly fitted or top-dose-only effect; inactive = no such curve, though single readings can be large or run the other way.

Assay: qHTS for Inhibitors of the Aldehyde Dehydrogenase Family (ALDH1A2, ALDH1A3, ALDH2, ALDH3A1) (AID 2061307); also: nearly all actives have a fitted effect of over 50% in size; as to potency: test system not described further here
Conditions: ALDH inhibition qHTS; series mostly up to 50.3 µM
Potency is read from the fitted curve at half-maximal effect.

Structure (SMILES) | Potency
COc1cc2ccccc2cc1C(=O)NC(=S)Nc1cccc(C(=O)O)c1 | 4.49 µM (active)
CC(C)(C)OC(=O)NC1CCN(c2nc(Br)cs2)CC1 | inactive
Fc1ccc(Cn2cnc3ccccc32)cc1F | 12.7 µM (active)
O=C(c1cccc(Cl)c1)c1no[n+]([O-])c1C(=O)c1cccc(Cl)c1 | 12.7 µM (active)
NS(=O)(=O)c1ccc(Cc2cn(-c3nc(C(=O)O)cs3)c3ccccc23)cc1 | inactive
CC(Sc1nc2c(cnn2C2COC2)c(=O)n1-c1ccccc1)c1ccccc1 (stereo not given) | inactive
Cc1ccc2c(c1)/C(=C\C(=O)c1cccs1)C(=O)N2 | inactive
Cn1cc2c(=O)n(-c3ccccc3)c(SCc3cccc(F)c3)nc2n1 | inactive
COc1cccc(Nc2nc(C)c(C(=O)Nc3ccccc3)s2)c1 | inactive
CSc1sc(C(=O)NN)c2c1C(O)CCC2 (stereo not given) | 22.5 µM (active)
O=C(Nc1cccc(S(=O)(=O)N2CCOCC2)c1)c1cc(-c2cccnc2)nc2ccccc12 | inactive
CCc1ccc(NC(=O)c2cc3c(=O)n(Cc4cccnc4)ccc3nc2C)cc1 | inactive
Cc1ccc(C)n1-c1ccccc1C(=O)O | inactive
FC(F)(F)c1ccnn1-c1nc(-c2ccccc2Cl)cs1 | inactive
O=C(O)c1csc(-n2[nH]c(-c3cc(F)ccc3F)cc2=O)n1 | inactive
NC(=O)Nc1ccc(CNC(=O)C2Cc3ccccc3O2)cc1 (stereo not given) | inactive
Cc1occc1C(=O)N1CCc2cc(-c3nc(NC(=O)Cc4ccc5c(c4)OCO5)sc3C)ccc21 | 7.08 µM (active)
Cc1cccn2c(=O)c(C(=O)NCc3cccc(F)c3)cnc12 | inactive
COc1ccc(-n2ccc(CNc3cccc(F)c3C#N)n2)cc1 | inactive
O=C(Nc1nc(-c2ccccn2)cs1)C1CCCCC1 | 3.98 µM (active)

Structure (SMILES) | Potency
CCN1CCC(N(CCc2ccccc2)Cc2ccccc2)CC1 | inactive
COc1ccc(NC(=O)Cn2ncc3ccccc3c2=O)cc1S(=O)(=O)N1CCOCC1 | inactive
Oc1ccc(N2CCN(Cc3ccc(OCCCN4CCCCC4)cc3)CC2)cc1 | inactive
Cc1cc(=O)n2[nH]c(NC(=O)c3ccccc3C)nc2n1 | inactive
CCc1ccc(CSc2nccn2-c2ccccc2)cc1 | inactive
COc1ccc(-n2ncc3c2CCCC3NC(=O)c2cccc(OC(F)(F)F)c2)cc1 (stereo not given) | 12.6 µM (active)
COc1ccc(-c2cc(=O)n(-c3nc(C(=O)O)cs3)[nH]2)cc1 | inactive
CC/C=C\C/C=C\C/C=C\C/C=C\C/C=C\C/C=C\CCC(=O)NCCN(C)C | inactive
CCCCn1cnc2cc(NCc3ccc(OCC)cc3)ccc21 | 5.04 µM (active)
Cc1cccc2c1NC(=O)C2(O)CC(=O)c1ccco1 (stereo not given) | 0.565 µM (active)
O=C(N/N=C/c1ccc(Sc2nc3ccccc3s2)o1)c1cccc(F)c1 | 0.896 µM (active)
O=C(Nc1ccccc1F)c1nc(S(=O)(=O)Cc2ccccc2F)ncc1Cl | 3.16 µM (active)
N#Cc1cccc(NC(=O)N2C[C@@H]3C[C@H](C2)c2ccc(-c4ccc(OC(F)(F)F)cc4)c(=O)n2C3)c1 | inactive
COc1ccc(-n2nnc(-c3nc(-c4cccs4)no3)c2N)cc1OC | inactive
COc1ccc(Cl)cc1Nc1cc(C)nc2nc(-c3ccccc3C)nn12 | inactive
COC(=O)c1ccc(S(=O)(=O)N2CCC(c3nc4ccccc4s3)CC2)cc1 | inactive
O=C(Nc1ccn[nH]1)c1ccn(-c2cccc(F)c2)n1 | inactive
N[C@@H](CCC(=O)O)C(=O)Nc1cccc(-c2nn3c(=O)cc(N4CCNCC4)nc3s2)c1 | inactive
O=C(Nc1ccc(N2CCCCC2)nc1)c1cccs1 | 5.04 µM (active)
CC(Sc1nc2nn(C3COC3)cc2c(=O)n1-c1ccccc1)c1ccccn1 (stereo not given) | inactive
